These results are taken from PubChem BioAssay (EPA / NIEHS).

Structures are written as SMILES. Where “and” joins values, the source holds several entries; their conditions need not be identical. Equal entries are not always repeated. Results filed as inconclusive are left out. The source holds several records for some structures; these can differ, active in one and inactive in another. Calls of active or inactive are those of the source. How the source made its calls, unless noted: active means hit-call score of the fitted dose curve at least 0.9, where 1 is the maximum; inconclusive means response in the unintended direction; inactive means score below 0.9.

The target of the first assay is human Retinoic Acid Receptor beta (RARb), RARB (gene 5915) (UniProt P10826). Put plainly: ATG_RARb_TRANS: Attagene TRANS-FACTORIAL HepG2 Assay for human Retinoic Acid Receptor beta (AID 2283004).
Sequence of human Retinoic Acid Receptor beta (RARb), RARB (gene 5915) (P10826 whole entry, looked up): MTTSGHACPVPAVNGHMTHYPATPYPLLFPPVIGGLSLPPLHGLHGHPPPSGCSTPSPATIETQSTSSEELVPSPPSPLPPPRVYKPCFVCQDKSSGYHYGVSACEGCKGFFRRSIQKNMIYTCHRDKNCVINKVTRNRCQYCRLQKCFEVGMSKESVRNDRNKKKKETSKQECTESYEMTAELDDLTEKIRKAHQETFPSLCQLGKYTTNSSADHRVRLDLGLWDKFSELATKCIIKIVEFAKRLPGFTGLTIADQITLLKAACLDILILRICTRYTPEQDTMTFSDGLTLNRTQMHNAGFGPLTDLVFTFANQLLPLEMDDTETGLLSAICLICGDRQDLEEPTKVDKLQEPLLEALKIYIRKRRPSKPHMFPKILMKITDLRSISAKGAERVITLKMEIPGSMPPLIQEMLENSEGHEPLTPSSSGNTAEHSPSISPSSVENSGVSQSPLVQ
Conditions: not given
Put shortly:
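HepG2 cells transiently transfected with multiplexed GAL4-UAS reporter units expressing chimeric NR–Gal4 fusions; 24 h compound exposure. Reporter mRNA quantified by RT-PCR, 6-FAM labelling, HpaI digestion and capillary electrophoresis; gain-of-signal fitted against DMSO baseline.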
For the compound `C#CCC1=C(C)C(OC(=O)C2C(C=C(C)C)C2(C)C)CC1=O` (stereo not given), the compound was classed as inactive.
Regarding `N#CSCSC#N`, the compound was called inactive.
For `CCOC(=O)COc1cc(-c2nn(C)c(OC(F)F)c2Cl)c(F)cc1Cl`, the outcome was inactive.
Consider `CCCOCC(=Nc1ccc(Cl)cc1C(F)(F)F)n1ccnc1`, for which the call was inactive.
Consider `CN1COCN(Cc2cnc(Cl)s2)C1=N[N+](=O)[O-]`, for which the result was inactive.
Same read-out and setting: for `Nc1nc(N)nc(NC2CC2)n1` the value was “inactive”; for `CON=C(C(=O)OC)c1ccccc1CON=C(C)c1cccc(C(F)(F)F)c1`, “inactive”.
On to `CCCCN(CC)c1c([N+](=O)[O-])cc(C(F)(F)F)cc1[N+](=O)[O-]`, for which the compound was called inactive.
Still for that read-out and setting: next, `CSc1nc(NC(C)C)nc(NC(C)C)n1`: “inactive”.
As to `O=[N+]([O-])c1cc(C(F)(F)F)c(Cl)c([N+](=O)[O-])c1Nc1ncc(C(F)(F)F)cc1Cl`, the compound was called inactive.
Same read-out and setting: next, `CCC(=O)Nc1ccc(Cl)c(Cl)c1`: “inactive”; `COP(=O)(OC)C(O)C(Cl)(Cl)Cl` (stereo not given): “inactive”.
Regarding `CC(C1CC1)C(O)(Cn1cncn1)c1ccc(Cl)cc1` (stereo not given), the compound was called inactive.
The same measure, in the same setting: for `CN(C)C(=O)Nc1cccc(C(F)(F)F)c1` the value was “inactive”; for `CC(C)N(C(=O)SCC(Cl)=C(Cl)Cl)C(C)C`, “inactive”; for `CCCCSP(=O)(SCCCC)SCCCC`, “inactive”.
Turning to `CCOP(=S)(OCC)SCCSCC`, the call was inactive.
On to `C=C(C)[C@H]1Cc2c(ccc3c2O[C@@H]2COc4cc(OC)c(OC)cc4[C@@H]2C3=O)O1`, for which the outcome was inactive.
With `CCCSP(=O)(OCC)Oc1ccc(Br)cc1Cl` (stereo not given), the compound was classed as inactive.
The same measure, in the same setting: for `CCOP(=S)(OCC)Oc1ccc2c(C)c(Cl)c(=O)oc2c1` the value was “inactive”.
Same read-out and setting: next, `CCOC(=O)CC(SP(=O)(OC)OC)C(=O)OCC` (stereo not given): “inactive”; `O=C(O)c1cc(Oc2ccc(C(F)(F)F)cc2Cl)ccc1[N+](=O)[O-]`: “inactive”.

For a further assay, the target named is Retinoic acid receptor alpha (Homo sapiens) (UniProt P10276). The assay can be described thus: ATG_RARa_TRANS: Attagene TRANS-FACTORIAL HepG2 Assay for human Retinoic Acid Receptor alpha (RARa) (AID 2283005).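 On AC50: potency for increased reporter signal meaning RARa activation over DMSO.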
Sequence of Retinoic acid receptor alpha (Homo sapiens) (P10276 whole entry, looked up): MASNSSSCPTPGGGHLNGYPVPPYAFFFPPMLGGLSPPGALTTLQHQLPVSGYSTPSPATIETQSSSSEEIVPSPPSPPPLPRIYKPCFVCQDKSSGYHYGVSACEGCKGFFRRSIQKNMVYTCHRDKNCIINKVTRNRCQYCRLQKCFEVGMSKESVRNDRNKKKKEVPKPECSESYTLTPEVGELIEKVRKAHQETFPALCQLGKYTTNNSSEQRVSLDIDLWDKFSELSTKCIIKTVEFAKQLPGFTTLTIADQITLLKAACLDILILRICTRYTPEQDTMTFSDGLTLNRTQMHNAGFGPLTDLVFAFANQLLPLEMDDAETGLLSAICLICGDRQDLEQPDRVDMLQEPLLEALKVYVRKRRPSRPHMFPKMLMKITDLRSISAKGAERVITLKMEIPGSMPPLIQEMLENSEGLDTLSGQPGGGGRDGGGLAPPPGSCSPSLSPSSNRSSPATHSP
Conditions: not given
In a few lines:
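HepG2 transiently transfected with multiplex GAL4-UAS reporter units including a human RARa–GAL4 chimera; 24 h compound exposure. Reporter mRNA quantified by RT-PCR, 6-FAM labeling and capillary electrophoresis; gain of signal versus DMSO.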
Consider `C#CCC1=C(C)C(OC(=O)C2C(C=C(C)C)C2(C)C)CC1=O` (stereo not given), for which the call was inactive.
Still for that read-out and setting: for `N#CSCSC#N` the value was “inactive”; for `CN(C)NC(=O)CCC(=O)O`, “inactive”; for `CCOC(=O)COc1cc(-c2nn(C)c(OC(F)F)c2Cl)c(F)cc1Cl`, “inactive”.
On to `CCCOCC(=Nc1ccc(Cl)cc1C(F)(F)F)n1ccnc1`, for which the AC50 is 1.1 µM (active).
`Nc1nc(N)nc(NC2CC2)n1`: the call was inactive.
On the same count and under the same terms, next, `CON=C(C(=O)OC)c1ccccc1CON=C(C)c1cccc(C(F)(F)F)c1`: “inactive”; `CCCCN(CC)c1c([N+](=O)[O-])cc(C(F)(F)F)cc1[N+](=O)[O-]`: “inactive”; `CSc1nc(NC(C)C)nc(NC(C)C)n1`: “inactive”.
The same measure, in the same setting: for `Cc1cc(C2CC2)nc(Nc2ccccc2)n1` the value was “inactive”.
On the same count and under the same terms, next, `O=[N+]([O-])c1cc(C(F)(F)F)c(Cl)c([N+](=O)[O-])c1Nc1ncc(C(F)(F)F)cc1Cl`: “inactive”; `CCC(=O)Nc1ccc(Cl)c(Cl)c1`: “inactive”.
Consider `COP(=O)(OC)C(O)C(Cl)(Cl)Cl` (stereo not given), for which the AC50 is 78.9 µM (active).
Take `CC(C1CC1)C(O)(Cn1cncn1)c1ccc(Cl)cc1` (stereo not given): the compound was called inactive.
On the same count and under the same terms, for `CN(C)C(=O)Nc1cccc(C(F)(F)F)c1` the value was “inactive”; for `CC(Oc1cccc(Cl)c1)C(=O)O` (stereo not given), “inactive”; for `CC(C)N(C(=O)SCC(Cl)=C(Cl)Cl)C(C)C`, “inactive”.
Same read-out and setting: for `CCOP(=S)(OCC)SCCSCC` the value was “inactive”; for `C=C(C)[C@H]1Cc2c(ccc3c2O[C@@H]2COc4cc(OC)c(OC)cc4[C@@H]2C3=O)O1`, “inactive”.
On the same count and under the same terms, next, `CCCSP(=O)(OCC)Oc1ccc(Br)cc1Cl` (stereo not given): “inactive”.
Turning to `CCOP(=S)(OCC)Oc1ccc2c(C)c(Cl)c(=O)oc2c1`, the AC50 was 2.3 µM (active).
As for `O=C(O)c1cc(Oc2ccc(C(F)(F)F)cc2Cl)ccc1[N+](=O)[O-]`, the AC50 was 2.9 µM (active).

Read-out in another assay: not listed separately
The assay can be described thus: BSK_3C_Proliferation: Cell Proliferation Assessment in the BioMAP Diversity Plus: 3C Assay (AID 2283006; active means hit-call score of the fitted dose curve at least 0.9, where 1 is the maximum; inactive means score below 0.9;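 on AC50: potency may reflect either rise or fall in cell number versus DMSO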). As to conditions: primary human endothelial cells (HUVEC). In a few lines: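 Subconfluent HUVEC (3C system) cultured with chemical; relative cell number read at 48 h by sulforhodamine B total-protein staining (0.1% SRB after 10% TCA fixation, 560 nm). Bidirectional fit relative to DMSO.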
Take `C#CCC1=C(C)C(OC(=O)C2C(C=C(C)C)C2(C)C)CC1=O` (stereo not given): the AC50 was 28.8 µM (active).
The same measure, in the same setting: for `N#CSCSC#N` the value was 2.07 µM (active).
On to `CN(C)NC(=O)CCC(=O)O`, for which the result was inactive.
As to `CCOC(=O)COc1cc(-c2nn(C)c(OC(F)F)c2Cl)c(F)cc1Cl`, the AC50 is 15.5 µM (active).
Take `Cc1nn(-c2cc(NS(C)(=O)=O)c(Cl)cc2Cl)c(=O)n1C(F)F`: the outcome was inactive.
For the compound `CCCOCC(=Nc1ccc(Cl)cc1C(F)(F)F)n1ccnc1`, the AC50 is 33.4 µM (active).
On to `CN1COCN(Cc2cnc(Cl)s2)C1=N[N+](=O)[O-]`, for which the result was inactive.
Take `CCCCOC(=O)c1ccccc1C(=O)O`: the result was inactive.
Same read-out and setting: next, `CCNc1nc(Cl)nc(NC(C)(C)C#N)n1`: “inactive”.
Take `Nc1nc(N)nc(NC2CC2)n1`: the outcome was inactive.
Regarding `CON=C(C(=O)OC)c1ccccc1CON=C(C)c1cccc(C(F)(F)F)c1`, the AC50 is 1.58 µM (active).
Same read-out and setting: for `CCCCN(CC)c1c([N+](=O)[O-])cc(C(F)(F)F)cc1[N+](=O)[O-]` the value was 31.6 µM (active).
For `CSc1nc(NC(C)C)nc(NC(C)C)n1`, the outcome was inactive.
Take `Cc1cc(C2CC2)nc(Nc2ccccc2)n1`: the AC50 was 15.8 µM (active).
Same read-out and setting: next, `O=[N+]([O-])c1cc(C(F)(F)F)c(Cl)c([N+](=O)[O-])c1Nc1ncc(C(F)(F)F)cc1Cl`: 589 nM (active) and 1.47 µM (active).
For the compound `CCC(=O)Nc1ccc(Cl)c(Cl)c1`, the outcome was inactive.
In the case of `COP(=O)(OC)C(O)C(Cl)(Cl)Cl` (stereo not given), the result was inactive.
Regarding `CC(C1CC1)C(O)(Cn1cncn1)c1ccc(Cl)cc1` (stereo not given), the outcome was inactive.
Still for that read-out and setting: for `CN(C)C(=O)Nc1cccc(C(F)(F)F)c1` the value was “inactive”.
The same measure, in the same setting: for `CC(Oc1cccc(Cl)c1)C(=O)O` (stereo not given) the value was “inactive”.
Turning to `CC(C)N(C(=O)SCC(Cl)=C(Cl)Cl)C(C)C`, the AC50 was 34.7 µM (active).
Turning to `CNC(=O)Oc1cccc2c1OC(C)(C)O2`, the result was inactive.
Regarding `CCCCSP(=O)(SCCCC)SCCCC`, the AC50 is 29.5 µM (active).
For `CCOP(=S)(OCC)SCCSCC`, the result was inactive.
`C=C(C)[C@H]1Cc2c(ccc3c2O[C@@H]2COc4cc(OC)c(OC)cc4[C@@H]2C3=O)O1`: the AC50 was 1.36 µM (active).
For `CCCSP(=O)(OCC)Oc1ccc(Br)cc1Cl` (stereo not given), the AC50 was 27.4 µM (active).
Take `CCOP(=S)(OCC)Oc1ccc2c(C)c(Cl)c(=O)oc2c1`: the AC50 is 9.56 µM (active).
As for `CN(C)[C@@H]1C(=O)C(C(N)=O)=C(O)[C@@]2(O)C(=O)C3=C(O)c4c(O)cccc4[C@@](C)(O)[C@H]3[C@H](O)[C@@H]12`, the AC50 was 20 µM (active) and the result was inactive.
For `C[Si](Cn1cncn1)(c1ccc(F)cc1)c1ccc(F)cc1`, the outcome was inactive.
Same read-out and setting: for `CNC(=O)ON=C(C)SC` the value was “inactive”; for `CCOC(=O)CC(SP(=O)(OC)OC)C(=O)OCC` (stereo not given), “inactive”; for `CCCCOC(=O)[C@@H](C)Oc1ccc(Oc2ccc(C#N)cc2F)cc1`, “inactive”.
Regarding `COc1ccc(C(=CC(=O)N2CCOCC2)c2ccc(Cl)cc2)cc1OC`, the outcome was inactive.
Still for that read-out and setting: next, `CNC(=O)ON=C(SC)C(=O)N(C)C`: “inactive”; `O=C(O)c1cc(Oc2ccc(C(F)(F)F)cc2Cl)ccc1[N+](=O)[O-]`: “inactive”.

The term AC50 denotes the midpoint of the concentration-response curve, whichever way the signal moves.
